Laboratory results reported in the supplement of paper PMC11732987, “Enantioselective OTUD7B fragment discovery through chemoproteomics screening and high-throughput optimisation” (Communications Chemistry, 2025).

How the values were obtained:
Assay in all cases: log2 ratio of Biotin-Ahx-Ub-VS probe labelling (fragment/DMSO); higher = less target engagement (more negative = stronger competition), active = hit call of the paper (q ≤ 0.05, log2 ratio ≤ -1)
Details in all cases: compound concentration: 200 uM; treatment time: 3 h
OTUD6B = molecular target: T1, OTUD6B (UniProt Q8N6M0)
T1 sequence (whole entry): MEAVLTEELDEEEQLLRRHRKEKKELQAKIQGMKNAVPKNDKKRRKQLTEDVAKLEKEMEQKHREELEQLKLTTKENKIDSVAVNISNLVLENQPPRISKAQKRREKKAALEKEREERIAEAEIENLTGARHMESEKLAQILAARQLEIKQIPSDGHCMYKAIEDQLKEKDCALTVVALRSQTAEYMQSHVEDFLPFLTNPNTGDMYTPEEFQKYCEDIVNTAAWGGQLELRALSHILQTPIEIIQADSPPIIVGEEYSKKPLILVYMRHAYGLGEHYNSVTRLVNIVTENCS
Outline: (§1)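 HEK293T lysate (495 µg per sample, in Tris/CHAPS/IGEPAL buffer with protease inhibitors) was treated in triplicate with fragment at 200 µM or with DMSO for 3 h. It was then treated with Biotin-Ahx-Ub-VS (0.5 µM final) for 1 h. Labelled DUBs were NeutrAvidin-enriched, digested with LysC and trypsin, and run by diaPASEF LC-MS/MS. Spectronaut label-free quantities were global-median-normalised. Values are average log2 ratios fragment/DMSO by unpaired t-test, using proteins with ≥2 unique peptides.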

OTUD7B = molecular target: T2, OTUD7B (UniProt Q6GQQ9)
T2 sequence (whole entry): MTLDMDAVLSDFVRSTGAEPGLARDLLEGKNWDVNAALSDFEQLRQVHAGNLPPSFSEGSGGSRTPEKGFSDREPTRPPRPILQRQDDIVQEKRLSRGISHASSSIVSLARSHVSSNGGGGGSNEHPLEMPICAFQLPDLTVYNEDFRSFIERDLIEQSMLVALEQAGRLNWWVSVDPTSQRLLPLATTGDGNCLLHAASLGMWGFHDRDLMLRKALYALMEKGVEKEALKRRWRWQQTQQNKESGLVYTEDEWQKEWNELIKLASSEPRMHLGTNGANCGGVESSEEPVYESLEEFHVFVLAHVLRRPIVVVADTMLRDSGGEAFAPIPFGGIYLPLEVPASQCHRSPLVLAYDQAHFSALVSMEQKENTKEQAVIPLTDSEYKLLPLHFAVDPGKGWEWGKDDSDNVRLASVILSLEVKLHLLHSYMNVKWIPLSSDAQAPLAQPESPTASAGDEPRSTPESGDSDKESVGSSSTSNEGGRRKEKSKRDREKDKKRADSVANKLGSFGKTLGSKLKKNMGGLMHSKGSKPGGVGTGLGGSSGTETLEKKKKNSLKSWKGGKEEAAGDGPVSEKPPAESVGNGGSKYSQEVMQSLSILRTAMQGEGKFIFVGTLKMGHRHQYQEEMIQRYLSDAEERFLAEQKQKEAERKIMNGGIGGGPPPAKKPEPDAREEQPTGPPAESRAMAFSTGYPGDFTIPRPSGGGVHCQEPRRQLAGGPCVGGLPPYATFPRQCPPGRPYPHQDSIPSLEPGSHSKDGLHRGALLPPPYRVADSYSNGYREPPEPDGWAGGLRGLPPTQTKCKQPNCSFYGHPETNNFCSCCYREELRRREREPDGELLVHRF
Outline: as §1

PRPF8 = PRPF8 (UniProt Q6P2Q9)
Outline: as §1

PSMD7 = molecular target: T3, PSMD7 (UniProt P51665)
T3 sequence (whole entry): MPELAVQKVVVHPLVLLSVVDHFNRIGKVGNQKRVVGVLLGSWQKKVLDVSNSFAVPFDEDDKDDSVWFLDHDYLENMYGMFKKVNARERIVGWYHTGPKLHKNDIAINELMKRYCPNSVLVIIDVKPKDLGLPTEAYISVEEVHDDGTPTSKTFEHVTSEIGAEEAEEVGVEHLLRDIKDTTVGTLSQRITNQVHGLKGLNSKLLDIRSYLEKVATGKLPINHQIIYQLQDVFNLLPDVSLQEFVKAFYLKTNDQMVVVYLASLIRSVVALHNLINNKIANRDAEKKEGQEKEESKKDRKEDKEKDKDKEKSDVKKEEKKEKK
Outline: as §1

UCHL1 = UCHL1 (UniProt P09936)
Sequence of UCHL1 (P09936 whole entry, looked up): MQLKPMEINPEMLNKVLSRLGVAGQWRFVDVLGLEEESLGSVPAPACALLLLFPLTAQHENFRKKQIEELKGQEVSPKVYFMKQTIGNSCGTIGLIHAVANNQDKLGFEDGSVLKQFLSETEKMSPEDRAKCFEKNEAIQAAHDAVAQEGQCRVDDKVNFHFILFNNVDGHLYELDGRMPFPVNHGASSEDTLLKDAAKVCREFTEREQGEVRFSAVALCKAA
Outline: as §1

UCHL3 = molecular target: T4, UCHL3 (UniProt P15374)
T4 sequence (whole entry): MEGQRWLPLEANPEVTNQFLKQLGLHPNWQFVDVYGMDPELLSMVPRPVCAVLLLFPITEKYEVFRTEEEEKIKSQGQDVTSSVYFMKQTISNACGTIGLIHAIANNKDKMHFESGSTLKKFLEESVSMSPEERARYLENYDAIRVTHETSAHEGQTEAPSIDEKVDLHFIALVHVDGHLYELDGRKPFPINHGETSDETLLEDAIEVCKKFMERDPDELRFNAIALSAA
Outline: as §1

UCHL5 = molecular target: T5, UCHL5 (UniProt Q9Y5K5)
T5 sequence (whole entry): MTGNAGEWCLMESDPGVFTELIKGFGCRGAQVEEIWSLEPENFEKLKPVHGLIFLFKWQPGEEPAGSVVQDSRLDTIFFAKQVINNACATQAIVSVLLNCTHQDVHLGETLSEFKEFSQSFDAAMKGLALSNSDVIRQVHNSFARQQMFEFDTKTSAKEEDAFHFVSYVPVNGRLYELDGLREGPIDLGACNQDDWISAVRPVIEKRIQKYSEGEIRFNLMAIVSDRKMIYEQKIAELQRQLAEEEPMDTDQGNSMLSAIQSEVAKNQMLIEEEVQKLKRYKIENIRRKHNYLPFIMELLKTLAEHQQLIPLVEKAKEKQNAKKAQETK
Outline: as §1

USP10 = USP10 (UniProt Q14694)
Sequence of USP10 (Q14694 whole entry): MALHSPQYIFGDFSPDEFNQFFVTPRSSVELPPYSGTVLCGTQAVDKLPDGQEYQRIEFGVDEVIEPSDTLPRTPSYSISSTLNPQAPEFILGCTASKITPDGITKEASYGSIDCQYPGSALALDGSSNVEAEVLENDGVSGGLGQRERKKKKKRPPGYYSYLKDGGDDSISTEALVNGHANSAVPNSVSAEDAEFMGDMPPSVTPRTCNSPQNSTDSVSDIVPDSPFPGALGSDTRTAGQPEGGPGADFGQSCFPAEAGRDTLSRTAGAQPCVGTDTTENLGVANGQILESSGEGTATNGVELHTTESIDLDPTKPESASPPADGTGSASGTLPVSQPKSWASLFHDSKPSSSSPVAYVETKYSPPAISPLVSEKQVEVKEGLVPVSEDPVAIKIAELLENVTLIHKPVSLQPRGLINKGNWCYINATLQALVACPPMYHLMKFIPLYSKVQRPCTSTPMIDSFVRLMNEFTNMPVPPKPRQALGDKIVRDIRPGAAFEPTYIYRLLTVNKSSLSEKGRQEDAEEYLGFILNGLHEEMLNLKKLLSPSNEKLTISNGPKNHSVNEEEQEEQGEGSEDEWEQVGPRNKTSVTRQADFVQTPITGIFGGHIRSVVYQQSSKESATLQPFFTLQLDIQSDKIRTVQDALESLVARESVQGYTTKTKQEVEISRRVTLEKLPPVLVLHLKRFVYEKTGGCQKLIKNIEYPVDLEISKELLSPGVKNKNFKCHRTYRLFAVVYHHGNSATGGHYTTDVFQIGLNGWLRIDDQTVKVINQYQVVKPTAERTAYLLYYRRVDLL
Outline: as §1

USP15 = molecular target: T6, USP15 (UniProt Q9Y4E8)
T6 sequence (whole entry): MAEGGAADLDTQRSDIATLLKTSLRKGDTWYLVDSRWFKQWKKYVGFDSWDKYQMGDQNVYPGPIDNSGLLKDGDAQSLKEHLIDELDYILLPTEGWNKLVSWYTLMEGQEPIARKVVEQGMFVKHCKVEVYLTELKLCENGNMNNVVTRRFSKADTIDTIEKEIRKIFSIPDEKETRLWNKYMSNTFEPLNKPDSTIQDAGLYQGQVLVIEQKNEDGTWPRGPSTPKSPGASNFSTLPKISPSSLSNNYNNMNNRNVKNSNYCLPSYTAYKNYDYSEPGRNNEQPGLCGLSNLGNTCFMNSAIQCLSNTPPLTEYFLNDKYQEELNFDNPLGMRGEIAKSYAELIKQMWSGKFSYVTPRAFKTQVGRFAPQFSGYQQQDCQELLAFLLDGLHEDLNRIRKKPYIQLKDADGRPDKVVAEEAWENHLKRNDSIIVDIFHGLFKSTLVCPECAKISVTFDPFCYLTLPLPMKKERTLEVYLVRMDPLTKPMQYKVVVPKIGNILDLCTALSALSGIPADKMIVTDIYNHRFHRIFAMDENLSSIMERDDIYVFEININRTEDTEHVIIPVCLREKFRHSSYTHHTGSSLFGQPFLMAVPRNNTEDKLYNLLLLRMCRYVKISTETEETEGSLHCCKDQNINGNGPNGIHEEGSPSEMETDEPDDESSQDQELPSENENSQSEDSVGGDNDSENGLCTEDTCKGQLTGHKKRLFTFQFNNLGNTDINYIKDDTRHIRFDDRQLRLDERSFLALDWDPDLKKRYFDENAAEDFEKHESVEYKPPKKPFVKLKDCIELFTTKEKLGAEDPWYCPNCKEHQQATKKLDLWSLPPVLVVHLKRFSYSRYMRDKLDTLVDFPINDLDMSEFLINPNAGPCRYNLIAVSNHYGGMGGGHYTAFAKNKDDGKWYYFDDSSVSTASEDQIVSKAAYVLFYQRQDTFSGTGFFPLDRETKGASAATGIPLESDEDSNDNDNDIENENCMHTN
Outline: as §1

USP16 = USP16 (UniProt Q9Y5T5)
Sequence of USP16 (Q9Y5T5 whole entry, looked up): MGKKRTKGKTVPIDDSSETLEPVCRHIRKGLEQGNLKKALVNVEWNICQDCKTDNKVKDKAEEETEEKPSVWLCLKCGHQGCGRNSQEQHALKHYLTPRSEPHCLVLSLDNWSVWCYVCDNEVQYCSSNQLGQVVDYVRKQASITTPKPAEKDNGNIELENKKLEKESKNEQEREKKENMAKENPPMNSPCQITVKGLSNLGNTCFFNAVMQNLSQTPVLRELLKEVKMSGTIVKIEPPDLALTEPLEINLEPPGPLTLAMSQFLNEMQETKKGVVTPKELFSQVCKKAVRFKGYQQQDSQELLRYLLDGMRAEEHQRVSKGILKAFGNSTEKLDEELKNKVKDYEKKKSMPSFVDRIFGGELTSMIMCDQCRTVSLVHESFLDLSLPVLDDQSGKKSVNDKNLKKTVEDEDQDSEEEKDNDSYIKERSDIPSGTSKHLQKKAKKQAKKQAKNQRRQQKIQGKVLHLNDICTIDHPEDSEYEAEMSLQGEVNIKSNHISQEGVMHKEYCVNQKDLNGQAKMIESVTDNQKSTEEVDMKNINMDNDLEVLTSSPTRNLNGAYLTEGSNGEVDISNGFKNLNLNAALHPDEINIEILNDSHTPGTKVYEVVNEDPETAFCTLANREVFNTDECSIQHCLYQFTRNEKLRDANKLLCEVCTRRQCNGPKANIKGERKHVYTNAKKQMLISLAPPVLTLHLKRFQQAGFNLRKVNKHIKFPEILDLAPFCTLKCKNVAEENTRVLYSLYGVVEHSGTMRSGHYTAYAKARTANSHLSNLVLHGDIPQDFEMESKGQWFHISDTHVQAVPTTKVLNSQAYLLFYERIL
Outline: as §1

Measured: log2 ratio of Biotin-Ahx-Ub-VS probe labelling

O=C(CCl)N1c2ccccc2NC(=O)C12CCCC2
inactive: OTUD6B -0.0738 | OTUD7B -0.0903 | PRPF8 -0.16 | PSMD7 0.0949 | UCHL1 -0.493 | UCHL3 0.749 | UCHL5 -0.148 | USP10 -0.393 | USP15 0.113 | USP16 0.103
